From ChEMBL document CHEMBL1201862, “PubChem BioAssay data set” (2004)
Screen size: about 57,000 […]; about 4,000 (7%) were called active. No stated cut-off is given here; in the data, active = GI50 up to about 1.1 µM and inactive = higher. A selection follows. Potency and affinity values are given separately.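 A five-concentration, 48-hour dose response in 96-well plates underlies each endpoint, interpolated linearly between surrounding concentrations. Here, GI50 denotes the concentration required for 50% inhibition of growth.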

Tested on: M14
Test: NCI tumour cell line growth inhibition, 48 h

Substance	GI50 [µM]
mu-(1,7-nanodiamine-N,N')bis-(cis-aminedichloroplatimum (II)), CHEMBL2146215	7.78
cis-Bis[[(trimethylsilyl)methyl]amino]tetrachloroplatinum(IV), CHEMBL2146191	3.5
[Bis(aminomethyl)dimethylsilane]dichloroplatinum (II), CHEMBL2146201	22.9
[Bis(aminomethyl)diethylsilane]tetrachloroplatinum(IV), CHEMBL2146203	1.38
[Bis(aminomethyl)tetramethylenesilane]dichloropaltinum(II), CHEMBL2146205	13.5
[Bis(aminomethyl)ethylmethylsilane]tetrachloroplatinum(IV), CHEMBL2146192	2.68
[Bis(aminomethyl)tetramethylenesilane]tetrachloropaltinum(IV), CHEMBL2146189	6.11
CISPLATIN, CHEMBL11359	1.95
[Bis(aminomethyl)dimethylsilane]tetrachloroplatinum(IV), CHEMBL2146190	7.45
[Bis(aminomethyl)pentamethylenesilane]tetrachloropaltinum(IV), CHEMBL2146204	2.13
[Bis(aminomethyl)pentamethylenesilane]dichloropaltinum(II), CHEMBL2146202	1.92
